According to PubChem BioAssay (NCATS):
Values joined by “and” are separate entries in the source; they are usually repeats but may differ in a detail not shown here. Equal entries are not always repeated. Results filed as inconclusive are left out. A call without a number means that no potency is given here. Unmarked numbers belong to inactive results. Active and inactive are the calls of the source. Calls come from the whole dose curve; as a rule, active = well fitted curve in the direction sought with a large enough effect; inconclusive = small, poorly fitted or top-dose-only effect, or another doubt; inactive = no such curve, though single readings can be large; an effect the other way counts as inactive or inconclusive.

Tests used:
[1] = system: KB-3-1; assay: Cytotoxic Profiling of Annotated Libraries Using Quantitative High-Throughput Screening (AID 1296008); conditions: Five cell lines viability, CellTiter-Glo ATP luminescence, 48-72 h; max response: stronger effect = lower value; note: nearly all actives have a fitted effect of over 60% in size
How it was run: (§1)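 Cells exposed to compounds for 48 or 72 hr at 37 degrees Celsius. Viability read as ATP-coupled luminescence with CellTiter-Glo after 10 min at room temperature.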

[2] = system: NIH3T3; assay: as above; conditions: Five cell lines viability, CellTiter-Glo ATP luminescence, 48-72 h; max response: stronger effect = lower value
How it was run: as §1

[3] = system: HACAT; assay: qHTS assay to identify novel small-molecules to repurpose for Merkel cell carcinoma treatment (AID 1296009); conditions: MCC and control cell lines, CellTiter-Glo viability, 72 h; at 44.8 µM (top of the series) unless noted; note: nearly all actives have a fitted effect of over 60% in size
How it was run: (§2)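 Dose-response viability screen; 72 hr exposure at 37 degree celsius; CellTiter-Glo added, 10 min room temperature, luminescence read; RLUs scaled between no-cell and DMSO wells.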

[4] = system: NIH3T3; assay: as above; conditions: MCC and control cell lines, CellTiter-Glo viability, 72 h; at 44.8 µM (top of the series) unless noted
How it was run: as §2

[5] = system: C33A; assay: Primary qHTS to identify gynecologic anti-cancer compounds using libraries of approved drugs and bioactive compounds (AID 1345084); conditions: Gynecologic cancer cell panel viability, ATPlite luminescence, 48 h; series mostly up to 57.5 µM; note: nearly all actives have a fitted effect of over 55% in size
How it was run: (§3)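 Cytotoxicity screen measuring ATP content by luciferase luminescence. Each compound is applied at five concentrations for 48 h at 37 C with 5% CO2.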

[6] = system: CAOV3; assay: as above; conditions: Gynecologic cancer cell panel viability, ATPlite luminescence, 48 h; series mostly up to 57.5 µM
How it was run: as §3

[7] = system: CASKI; assay: as above; conditions: Gynecologic cancer cell panel viability, ATPlite luminescence, 48 h; series mostly up to 57.5 µM
How it was run: as §3

[8] = system: Es-2; assay: as above; conditions: Gynecologic cancer cell panel viability, ATPlite luminescence, 48 h; series mostly up to 57.5 µM
How it was run: as §3

[9] = system: HeLa; assay: as above; conditions: Gynecologic cancer cell panel viability, ATPlite luminescence, 48 h; series mostly up to 57.5 µM
How it was run: as §3

[10] = system: Hek293T; assay: as above; conditions: Gynecologic cancer cell panel viability, ATPlite luminescence, 48 h, control line for the selectivity index; series mostly up to 57.5 µM
How it was run: as §3

[11] = system: JEG-3; assay: as above; conditions: Gynecologic cancer cell panel viability, ATPlite luminescence, 48 h; series mostly up to 57.5 µM
How it was run: as §3

[12] = system: OV90; assay: as above; conditions: Gynecologic cancer cell panel viability, ATPlite luminescence, 48 h; series mostly up to 57.5 µM
How it was run: as §3

[13] = system: MCC-13; assay: qHTS assay to identify novel small-molecules to repurpose for Merkel cell carcinoma treatment (AID 1296009); conditions: MCC and control cell lines, CellTiter-Glo viability, 72 h; note: nearly all actives have a fitted effect of over 60% in size
How it was run: as §2

[14] = system: MCC-26; assay: as above; conditions: MCC and control cell lines, CellTiter-Glo viability, 72 h
How it was run: as §2

[15] = system: MKL-1; assay: as above; conditions: MCC and control cell lines, CellTiter-Glo viability, 72 h
How it was run: as §2

[16] = system: MKL-2; assay: as above; conditions: MCC and control cell lines, CellTiter-Glo viability, 72 h
How it was run: as §2

[17] = system: UISO; assay: as above; conditions: MCC and control cell lines, CellTiter-Glo viability, 72 h
How it was run: as §2

[18] = system: WaGa; assay: as above; conditions: MCC and control cell lines, CellTiter-Glo viability, 72 h
How it was run: as §2
Potency is the fitted concentration of half-maximal effect.

C[C@@H]1C(=O)O[C@H]2[C@H](O)[C@@]34[C@@H]5OC(=O)[C@@]3(O[C@@H]3OC(=O)[C@@H](O)[C@@]34[C@H](C(C)(C)C)[C@H]5O)[C@@]12O
outcome [1]: inactive | outcome [2]: inactive | outcome [3]: inactive [at 17.4 µM] | outcome [4]: inactive [at 17.4 µM] | Potency [5]: inactive | Potency [6]: inactive | Potency [7]: inactive | Potency [8]: inactive | Potency [9]: inactive | Potency [10]: inactive | Potency [11]: inactive | Potency [12]: inactive

COC1CC(O[C@H]2CC[C@]3(C=O)C4CC[C@]5(C)[C@@H](C6=CC(=O)OC6)CC[C@]5(O)[C@@H]4CC[C@]3(O)C2)OC(C)C1O[C@@H]1O[C@H](CO)[C@@H](O)[C@H](O)[C@H]1O (some centres not stated)
Potency [1]: 273 nM (active) | outcome [2]: inactive | Potency [5]: 141 nM (active) | Potency [8]: 355 nM (active) | Potency [9]: 355 nM (active) | Potency [10]: 501 nM (active)

COC(=O)C1(C)CCC(=O)C2(C)c3c(O)cc(C(C)C)cc3C(O)C(OC(C)=O)C12 (configuration not stated)
outcome [2]: inactive | Potency [5]: inactive | Potency [7]: inactive | Potency [8]: inactive | Potency [9]: inactive | Potency [10]: inactive | Potency [11]: inactive | Potency [12]: inactive

Cc1cn(C[C@H](N)C(=O)O)c(=O)n(Cc2cc(-c3ccccc3)sc2C(=O)O)c1=O
outcome [1]: inactive | outcome [2]: inactive | Potency [5]: inactive | Potency [6]: inactive | Potency [7]: inactive | Potency [8]: inactive | Potency [9]: inactive | Potency [10]: inactive | Potency [11]: inactive | Potency [12]: inactive

CC(C)C1(OO)C=C2C(=O)CC3C(C)(C(=O)O)CCCC3(C)C2CC1 (configuration not stated)
outcome [2]: inactive | outcome [3]: inactive | Potency [5]: inactive | Potency [6]: inactive | Potency [7]: inactive | Potency [8]: inactive | Potency [9]: inactive | Potency [10]: inactive | Potency [11]: inactive | Potency [12]: inactive

COC1CC(OC2CCC3(C=O)C(CCC4C3CCC3(C)C(C5=CC(=O)OC5)CCC43O)C2)OC(C)C1OC1OC(CO)C(O)C(O)C1O (configuration not stated)
outcome [2]: inactive | Potency [5]: 158 nM (active) | Potency [7]: 1.12 µM (active) | Potency [8]: 355 nM (active) | Potency [9]: 282 nM (active) | Potency [10]: 398 nM (active) | Potency [12]: 0.891 µM (active)

Cc1cc(C(=O)CN2CCCC2)c(C)n1-c1ccc(F)cc1
max response [1]: 2.15% and -9.06% | max response [2]: 1.34% and -18.5% | Potency [5]: inactive | Potency [6]: inactive | Potency [7]: inactive | Potency [8]: inactive | Potency [9]: inactive | Potency [10]: inactive | Potency [11]: inactive | Potency [12]: inactive

COC(=O)N1CCN(C(=O)Cc2ccc(Cl)c(Cl)c2)[C@@H](CN2CCCC2)C1
max response [1]: -3.66% | outcome [2]: inactive | Potency [5]: inactive | Potency [6]: inactive | Potency [7]: inactive | Potency [8]: inactive | Potency [9]: inactive | Potency [10]: inactive | Potency [11]: inactive | Potency [12]: inactive

CN1[C@@H]2CC[C@H]1CC(OC(=O)C1C=Nc3ccccc31)C2 (some centres not stated)
outcome [2]: inactive | Potency [5]: inactive | Potency [7]: inactive | Potency [8]: inactive | Potency [9]: inactive | Potency [10]: inactive | Potency [11]: inactive | Potency [12]: inactive

CC12CCC3C(CCC4(O)CC(O)CCC34C=O)C1(O)CCC2C1=CC(=O)OC1 (configuration not stated)
Potency [1]: 1160 nM (active) | outcome [2]: inactive | Potency [5]: 1000 nM (active) | Potency [7]: 7.08 µM (active) | Potency [8]: 1120 nM (active) | Potency [9]: 1780 nM (active) | Potency [10]: 1260 nM (active) | Potency [12]: 7.08 µM (active)

COC1CC(OC2CCC3(C)C(CCC4C3CCC3(C)C(C5=CC(=O)OC5)C(OC(C)=O)CC43O)C2)OC(C)C1OC1OC(CO)C(O)C(O)C1O (configuration not stated)
Potency [1]: 1090 nM (active) | outcome [2]: inactive | Potency [5]: 3160 nM (active) | Potency [9]: 2820 nM (active) | Potency [10]: 3160 nM (active)

CO[C@@H]1[C@H](O)[C@@H](O[C@@H]2C[C@H]3CC[C@@H]4C(CC[C@]5(C)[C@@H](C6=CC(=O)OC6)CC[C@]45O)[C@@]3(C)[C@H](O)C2)O[C@H](C)[C@@H]1O[C@@H]1O[C@H](CO)[C@@H](O)[C@H](O)[C@H]1O (some centres not stated)
Potency [1]: 432 nM (active) | outcome [2]: inactive | outcome [4]: inactive [at 17.4 µM] | Potency [5]: 199 nM (active) | Potency [7]: 1.26 µM (active) | Potency [8]: 398 nM (active) | Potency [9]: 562 nM (active) | Potency [10]: 398 nM (active) | Potency [12]: 2.24 µM (active)

C[C@H]1O[C@@H](O[C@H]2C[C@@H](O)[C@]3(CO)C4C(CC[C@]3(O)C2)[C@@]2(O)CC[C@H](C3=CC(=O)OC3)[C@@]2(C)C[C@H]4O)[C@@H](O)[C@@H](O)[C@H]1O (some centres not stated)
Potency [1]: 432 nM (active) | outcome [2]: inactive | Potency [5]: 398 nM (active) | Potency [6]: 562 nM (active) | Potency [8]: 355 nM (active) | Potency [9]: 562 nM (active) | Potency [10]: 355 nM (active) | Potency [12]: 1.12 µM (active)

CC(C)(O)[C@H]1O[C@H]2CC[C@@]3(C)[C@@](O)(CC[C@H]4Cc5c([nH]c6ccccc56)[C@@]43C)C2=CC1=O
outcome [2]: inactive | Potency [5]: inactive | Potency [6]: inactive | Potency [7]: inactive | Potency [8]: inactive | Potency [9]: inactive | Potency [10]: inactive | Potency [11]: inactive | Potency [12]: inactive

C[CH2][Hg][S]c1ccccc1C(=O)O
Potency [1]: 7310 nM (active) | Potency [13]: 15 µM (active) | Potency [14]: 15 µM (active) | Potency [15]: 2.99 µM (active) | Potency [16]: 944 nM (active) | Potency [17]: 2.99 µM (active) | Potency [18]: 2.66 µM (active)

CC(=O)OC1CC(O)C(C)(C)C2CC(OC(C)=O)C3(C)C(CCC4(C)C(c5ccoc5)C(=O)C5OC543)C12C (configuration not stated)
max response [1]: 4.61% | outcome [2]: inactive | Potency [5]: inactive | Potency [6]: inactive | Potency [7]: inactive | Potency [8]: inactive | Potency [9]: inactive | Potency [10]: inactive | Potency [11]: inactive | Potency [12]: inactive
